Experimental data from PubChem BioAssay (NCATS).
Values joined by “and” are separate entries in the source; they are usually repeats but may differ in a detail not shown here. Identical values can stand only once. Records with an inconclusive call do not appear. Active and inactive are the calls of the source. Unless noted, calls follow the shape of the dose curve; as a rule, active = well fitted curve in the direction sought with a large enough effect; inconclusive = small, poorly fitted or top-dose-only effect, or another doubt; inactive = no such curve, though single readings can be large; an effect the other way counts as inactive or inconclusive.

Assays:
[1] = Cell Viability - N2a (AID 540); details: N2a mouse neuroblastoma cell viability; activity change, negative = cytotoxicity: at 92.2 µM (top of the series);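 also: cells exposed to compound for 40 h at 37 °C; plate controls were DMSO alone for no effect and tamoxifen control for full effect; nearly all actives have a fitted effect of over 45% in size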
Summary of the method: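 Luminescent ATP signal (CellTiter-Glo, 20 min at room temperature) served as the viability read-out after N2a cells were treated with compounds for 40 hours at 37 °C. Concentration-response data were fitted to the Hill equation for AC50.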

[2] = Cell Viability - Renal Proximal Tubule (AID 545); details: renal proximal tubule cells viability, primary cells of rat origin; at 91.7 µM (top of the series); also: nearly all actives have a fitted effect of over 40% in size
Summary of the method: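 Rat kidney proximal tubule cells, freshly isolated; 1000 cells/well, 5 hr settle, compound 40 hr 37 °C. CellTiter-Glo 20 min RT, luminescence read. AC50 by standard Hill fit.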

[3] = Cellular Toxicity (caspase-3) Jurkat (AID 655); details: Jurkat caspase-3 activation, luminescence, DMSO = 0%, tamoxifen = 100%; at 92.2 µM (top of the series);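 also: cells exposed to compound for 16 h at 37 °C before reading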
Summary of the method: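 Luminescent caspase-3/7 readout (aminoluciferin substrate cleavage) in human T-cell leukemia Jurkat cells after 16 hr compound exposure. Concentration-response normalized to DMSO and 100 uM tamoxifen; AC50 by standard Hill equation.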

[4] = Cell Viability - LYMP1-003 - Assay at 24 hr (AID 963);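 also: plate controls were DMSO only for no effect and tetraoctylammonium bromide positive control for full effect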
Summary of the method: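 Cells seeded at 2500/well, 5 hr at 37 C; compounds added; 24 hr at 37 C; CellTiter-Glo added, 30 min room temperature; luminescence read. Decrease in ATP taken as cytotoxicity, AC50 from Hill modelling.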

[5] = Cell Viability - LYMP2-004 (AID 966);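 also: plate controls were DMSO only for no effect and tetraoctylammonium bromide control for full effect; nearly all actives have a fitted effect of over 65% in size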
Summary of the method: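 Cells seeded 2500/well, rested 5 hr at 37 C, dosed across a concentration series, incubated 24 hr at 37 C, then CellTiter-Glo added for 30 min at room temperature and luminescence read. Hill fitting gave AC50.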

[6] = Cell Viability - LYMP2-005 (AID 967);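 also: plate controls were DMSO only for no effect and 92 µM tetraoctylammonium bromide control for full effect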
Summary of the method: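 Steps: seed 2500 LYMP2-005 cells/well, incubate 5 h at 37 C, add compound, incubate 24 h at 37 C, add CellTiter-Glo, wait 30 min at RT, read luminescence. Concentration-response data fitted to Hill equation for AC50.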

[7] = Cell Viability - LYMP2-015 (AID 971);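 also: 0% = DMSO only and full effect = 92 µM tetraoctylammonium bromide; nearly all actives have a fitted effect of over 55% in size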
Summary of the method: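 Luminescent ATP read-out (CellTiter-Glo) served as the viability measure after lymphoblastoid cells were exposed to compounds for 24 hours at 37 C. Concentration-response data were fitted with the Hill equation to give AC50.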

[8] = Cell Viability - LYMP2-019 (AID 973);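 also: 0% = DMSO alone and full effect = 92 µM tetraoctylammonium bromide; nearly all actives have a fitted effect of over 55% in size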
Summary of the method: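 Luminescent ATP read-out (CellTiter-Glo, 30 min room temperature) served as the viability measure after 24 hr treatment of lymphoblastoid cells at 37 C. Concentration-response data were fitted to the Hill equation for AC50.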

[9] = Cell Viability - LYMP2-021 (AID 974);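 also: compound exposure lasts 24 hours at 37 °C; % is scaled to controls: 0 for no effect and ±100 for the full control effect; nearly all actives have a fitted effect of over 55% in size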
Summary of the method: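 Plate 2500 lymphoblastoid cells per well and incubate 5 hr at 37 C. Add compounds over a concentration range and incubate 24 hr at 37 C. Add CellTiter-Glo, wait 30 min at room temperature, read luminescence.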

[10] = Cell Viability - LYMP2-023 (AID 975);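 also: cellular ATP measured by luciferase luminescence as viability proxy; plate controls were DMSO only for no effect and 92 µM tetraoctylammonium bromide control for full effect; nearly all actives have a fitted effect of over 55% in size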
Summary of the method: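 2500 cells/well, 5 hr 37 C; cpd 24 hr 37 C; CellTiter-Glo, 30 min RT; luminescence. qHTS conc-response, Hill fit -> AC50. Pos ctrl tetraoctylammonium bromide.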

[11] = Cell Viability - LYMP2-025 (AID 976);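 also: plate controls were DMSO only for no effect and tetraoctylammonium bromide control for full effect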
Summary of the method: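 Seed 2500 LYMP2-025 cells/well; 5 hr at 37 C; add compound; 24 hr at 37 C; add CellTiter-Glo; 30 min RT; read luminescence. AC50 from Hill-modelled concentration-response.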

[12] = Cell Viability - LYMP2-002 (AID 977);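 also: compound exposure lasted 24 h at 37 °C; plate controls were DMSO only for no effect and 92 µM tetraoctylammonium bromide for full effect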
Summary of the method: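 Human lymphoblastoid LYMP2-002 cells, 2500 per well, exposed to compounds for 24 h at 37 C in complete medium; viability read as intracellular ATP by CellTiter-Glo luminescence, AC50 from Hill fits.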

[13] = Cell Viability - LYMP2-006 (AID 978); also: % is scaled to controls: 0 for no effect and ±100 for the full control effect; nearly all actives have a fitted effect of over 60% in size
Summary of the method: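 qHTS, 1536-well; 2500 cells/well, 5 hr 37 C; cpd 24 hr 37 C; CellTiter-Glo 30 min RT; luminescence. Tetraoctylammonium bromide pos. ctrl. AC50 via Hill eqn.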

[14] = Cell Viability - LYMP2-008 (AID 980); also: % is scaled to controls: 0 for no effect and ±100 for the full control effect; nearly all actives have a fitted effect of over 60% in size
Summary of the method: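 qHTS, human lymphoblastoid line, 2500 cells/well; 5 hr preincubation, 24 hr compound, 37 C. CellTiter-Glo ATP luminescence. AC50 via Hill equation. Tetraoctylammonium bromide positive control.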

[15] = Cell Viability - LYMP2-026 (AID 989); also: % is scaled to controls: 0 for no effect and ±100 for the full control effect; nearly all actives have a fitted effect of over 50% in size
Summary of the method: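 Luminescent ATP signal (CellTiter-Glo, 30 min room temperature) measures viable lymphoblastoid cells after 24 hr compound treatment at 37 C. Decreased ATP reflects acute toxicity; AC50 values come from Hill-equation modeling.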

[16] = Cell Viability - LYMP1-002 - Assay at 24 hr (AID 993); also: % is scaled to controls: 0 for no effect and ±100 for the full control effect
Summary of the method: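 Cells plated 2500/well, 5 hr 37 C; compounds added, 24 hr 37 C; CellTiter-Glo added, 30 min RT; luminescence read. Tetraoctylammonium bromide positive control. Hill-equation AC50.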

[17] = Cell Viability - LYMP1-002 - Assay at 40 hr (AID 994);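 also: 0% = DMSO only and full inhibition = 92 µM tetraoctylammonium bromide; nearly all actives have a fitted effect of over 60% in size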
Summary of the method: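 Luminescent ATP signal served as the viability readout, with decreases taken as toxicity. Cells were treated with compounds across a concentration range for 40 hours at 37 C, and AC50 values came from standard Hill modeling.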

[18] = molecular target: Retinoic acid receptor RXR-alpha (Homo sapiens) (UniProt P19793); assay: qHTS assay for small molecule antagonists of retinoid X receptor alpha signaling (AID 588546; active = well fitted inhibition curve with a large enough effect in the signal ratio, with a control signal flat, not every such curve was filed as active; the % refers to the signal ratio;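 also: cells stimulated with 9-cis-retinoic acid as agonist; % is scaled to controls: 0 for no effect and ±100 for the full control effect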); details: HEK293T RXRa-UAS-bla, beta-lactamase ratio, antagonist mode
Summary of the method: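 Beta-lactamase reporter inhibition, read as CCF4 fluorescence ratio (ex 405, em 460/530 nm) after 2 h at RT. HEK293T UAS-bla cells, 2500/well, were stimulated with 9-cis-RA at 500 or 100 nM final alongside test compound for 18 h at 37 C.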

[19] = qHTS assay for small molecule agonists of the antioxidant response element (ARE) signaling pathway measured by Nrf2-dependant transcriptional activity - cell viability counter screen (AID 720653; active = well fitted curve in the direction sought with a large enough effect in the repeat runs; an effect the other way counts as inactive or inconclusive; also: % is scaled to controls: 0 for no effect and ±100 for the full control effect); details: ARE-bla HepG2 viability, CellTiter-Glo ATP luminescence, 16 h; max response: hits give low values
Summary of the method: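 ARE-bla HepG2 cells treated with compounds for 16 h at 37C; this counter screen measures viability as intracellular ATP by CellTiter-Glo luminescence after 30 min at room temperature.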

[20] = qHTS assay for cell viability of the p53RE-bla HCT-116 cell line (AID 743292)
Summary of the method: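 Viability of compound-treated p53RE-bla HCT-116 cells is taken from ATP-dependent luciferase luminescence. Treatment lasts 16 h at 37 C after a 5 h settling period; detection follows 30 min at room temperature.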

Retinoic acid receptor RXR-alpha (Homo sapiens), sequence (P19793 whole entry, looked up): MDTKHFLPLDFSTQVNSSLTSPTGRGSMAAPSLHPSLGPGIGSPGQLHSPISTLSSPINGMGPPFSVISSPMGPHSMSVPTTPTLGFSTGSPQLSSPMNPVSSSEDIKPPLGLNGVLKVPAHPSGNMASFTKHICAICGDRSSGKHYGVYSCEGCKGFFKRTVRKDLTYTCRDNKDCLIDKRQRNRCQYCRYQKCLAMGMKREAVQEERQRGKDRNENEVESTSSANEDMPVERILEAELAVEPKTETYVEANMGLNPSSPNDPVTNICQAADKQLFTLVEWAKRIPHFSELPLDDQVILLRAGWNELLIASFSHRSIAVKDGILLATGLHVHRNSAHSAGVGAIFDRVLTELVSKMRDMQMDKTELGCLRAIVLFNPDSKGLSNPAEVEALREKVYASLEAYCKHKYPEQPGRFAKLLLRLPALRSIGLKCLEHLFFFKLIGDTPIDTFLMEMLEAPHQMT

O=[N+]([O-])c1cccc(Cl)c1Cl
inactive: activity change, negative = cytotoxicity [1] -3.99% | activity change, negative = cytotoxicity [2] -2.04% | caspase-3 activation [3] 1.08% | Potency [4] | Potency [5] | Potency [6] | Potency [7] | Potency [8] | Potency [9] | Potency [10] | Potency [11] | Potency [12] | Potency [13] | Potency [14] | Potency [15] | Potency [16] | Potency [17] | max response [18] 13.3% and -13.6% | max response [19] 3.32% and 9.85% | Potency [20]

O=C(O)c1ccc(O)cc1O
inactive: activity change, negative = cytotoxicity [1] 7.6% and 11% | activity change, negative = cytotoxicity [2] -3.65% and 5.93% | caspase-3 activation [3] -0.639% and 0.659% | Potency [4] | Potency [5] | Potency [6] | Potency [7] | Potency [8] | Potency [9] | Potency [10] | Potency [11] | Potency [12] | Potency [13] | Potency [14] | Potency [15] | Potency [16] | Potency [17] | max response [18] 1.87% | max response [19] 4.94% and 4% | Potency [20]

CCCN(CCC)C(=O)SCC
inactive: activity change, negative = cytotoxicity [1] -0.642% | activity change, negative = cytotoxicity [2] 6.23% | caspase-3 activation [3] 2.52% | Potency [4] | Potency [5] | Potency [6] | Potency [7] | Potency [8] | Potency [9] | Potency [10] | Potency [11] | Potency [12] | Potency [13] | Potency [14] | Potency [15] | Potency [16] | Potency [17] | max response [18] 13.3% and -9.15% | max response [19] -4.11% and 2.96% | Potency [20]

c1ccc2c(c1)c1cccc3ccc4cccc2c4c31
inactive: activity change, negative = cytotoxicity [1] 3.28% | activity change, negative = cytotoxicity [2] -12.3% | caspase-3 activation [3] 0.0871% | Potency [4] | Potency [5] | Potency [6] | Potency [7] | Potency [8] | Potency [9] | Potency [10] | Potency [11] | Potency [12] | Potency [13] | Potency [14] | Potency [15] | Potency [16] | Potency [17] | max response [18] -6.5% and -1.07% | max response [19] -0.0817% and -5.96% | Potency [20]

Cc1cccc([N+](=O)[O-])c1C
inactive: activity change, negative = cytotoxicity [1] -2.02% | activity change, negative = cytotoxicity [2] 0.624% | caspase-3 activation [3] 0.0783% | Potency [4] | Potency [5] | Potency [6] | Potency [7] | Potency [8] | Potency [9] | Potency [10] | Potency [11] | Potency [12] | Potency [13] | Potency [14] | Potency [15] | Potency [16] | Potency [17] | max response [18] -8.9% and -18.4% | max response [19] 4.89% and -2.35% | Potency [20]
